Reference: PubChem BioAssay AID1159580 (chemical genetic matrix, 2015)
The campaign covered roughly 5,500 compounds. About 2,000 (36%) were called active. Roughly 18% stayed inconclusive and do not appear here. Rule as the data show it: active = normalized growth mostly below about 0.91 (no sharp cut-off); inconclusive = no clear call, values can overlap the other calls; inactive = mostly above about 0.92. The list shows a part of the results.

Experiment: chemical genetic growth profiling, strain panel (AID 1159580);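 also: tested at 20 µM; growth read once vehicle control cultures reached saturation at 30 °C; 1 = growth at the plate median or of vehicle wells; lower values mean less growth of the strain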
Conditions: growth OD
[1] = S. cerevisiae deletion strains, locus YAL013W, strain DEP1, active compounds read low
[2] = S. cerevisiae deletion strains, locus YDR150W, strain NUM1, active compounds read low
[3] = S. cerevisiae deletion strains, locus YJR075W, strain HOC1, active compounds read low
[4] = S. cerevisiae deletion strains, locus YMR263W, strain SAP30, active compounds read low
[5] = S. cerevisiae deletion strains, locus YNL153C, strain GIM3, active compounds read low
[6] = S. cerevisiae deletion strains, locus YPL241C, strain CIN2, active compounds read low

Measured: normalized growth

CC1Cc2cc3c(cc2C(c2ccc(N)cc2)=NN1)OCO3 (centres undefined)
inactive: [1] 0.958 | S. cerevisiae deletion strains, locus YAL040C, strain CLN3, active compounds read low 0.946 | S. cerevisiae deletion strains, locus YCL061C, strain MRC1 (second series), active compounds read low 0.991 | [2] 0.995 | S. cerevisiae deletion strains, locus YDR363W, strain ESC2, active compounds read low 0.989 | S. cerevisiae deletion strains, locus YER002W, strain NOP16, active compounds read low 0.991 | [3] 0.97 | [4] 0.982 | [5] 0.979 | S. cerevisiae deletion strains, locus YNL175C, strain NOP13, active compounds read low 0.996 | S. cerevisiae deletion strains, locus YNL197C, strain WHI3, active compounds read low 0.999 | S. cerevisiae deletion strains, locus YNL224C, strain SQS1, active compounds read low 0.996 | [6] 0.986

CCCSP(=O)(OCC)SCCC
inactive: [1] 1.01 | S. cerevisiae deletion strains, locus YBR021W, strain FUR4, active compounds read low 1 | S. cerevisiae deletion strains, locus YBR229C, strain ROT2, active compounds read low 1.02 | S. cerevisiae deletion strains, locus YCL029C, strain bik1, active compounds read low 0.988 | S. cerevisiae deletion strains, locus YDL035C, strain GPR1, active compounds read low 1.02 | S. cerevisiae deletion strains, locus YDL074C, strain BRE1, active compounds read low 1.07 | S. cerevisiae deletion strains, locus YDL101C, strain DUN1, active compounds read low 1.02 | S. cerevisiae deletion strains, locus YDL134C, strain PPH21, active compounds read low 1.02 | S. cerevisiae deletion strains, locus YDL185W, strain tfp1, active compounds read low 0.984 | S. cerevisiae deletion strains, locus YDL192W, strain arf1, active compounds read low 0.988 | S. cerevisiae deletion strains, locus YDR101C, strain arx1, active compounds read low 0.99 | [2] 1.02 | S. cerevisiae deletion strains, locus YDR162C, strain NBP2, active compounds read low 1.02 | S. cerevisiae deletion strains, locus YDR318W, strain mcm21, active compounds read low 0.995 | S. cerevisiae deletion strains, locus YDR388W, active compounds read low 0.995 | S. cerevisiae deletion strains, locus YDR502C, strain sam2, active compounds read low 0.996 | S. cerevisiae deletion strains, locus YEL061C, strain CIN8, active compounds read low 1.02 | S. cerevisiae deletion strains, locus YER110C, active compounds read low 0.983 | S. cerevisiae deletion strains, locus YER155C, strain BEM2, active compounds read low 1.03 | S. cerevisiae deletion strains, locus YER167W, strain BCK2, active compounds read low 0.994 | S. cerevisiae deletion strains, locus YGL078C, strain dbp3, active compounds read low 0.964 | S. cerevisiae deletion strains, locus YGL086W, strain mad1, active compounds read low 0.994 | S. cerevisiae deletion strains, locus YGL248W, strain PDE1, active compounds read low 1.03 | S. cerevisiae deletion strains, locus YGR078C, strain PAC10, active compounds read low 1.02 | S. cerevisiae deletion strains, locus YGR135W, strain pre9, active compounds read low 0.98 | S. cerevisiae deletion strains, locus YGR229C, strain SMI1, active compounds read low 1.03 | S. cerevisiae deletion strains, locus YGR252W, strain gcn5, active compounds read low 0.927 | S. cerevisiae deletion strains, locus YHR030C, strain SLT2, active compounds read low 1.02 | S. cerevisiae deletion strains, locus YHR079C, strain IRE1 (second series), active compounds read low 0.982 | S. cerevisiae deletion strains, locus YHR094C, strain hxt1, active compounds read low 0.978 | S. cerevisiae deletion strains, locus YHR129C, strain ARP1, active compounds read low 1.02 | S. cerevisiae deletion strains, locus YHR200W, strain rpn10, active compounds read low 0.982 | S. cerevisiae deletion strains, locus YIL066C, strain RNR3, active compounds read low 1.03 | S. cerevisiae deletion strains, locus YIL073C, strain SPO22, active compounds read low 0.996 | S. cerevisiae deletion strains, locus YIL125W, strain kgd1, active compounds read low 0.987 | S. cerevisiae deletion strains, locus YIR030C, strain dcg1, active compounds read low 0.976 | S. cerevisiae deletion strains, locus YJL095W, strain BCK1, active compounds read low 1.04 | S. cerevisiae deletion strains, locus YJL134W, strain LCB3, active compounds read low 1.01 | S. cerevisiae deletion strains, locus YJL168C, strain set2, active compounds read low 0.981 | S. cerevisiae deletion strains, locus YJL187C, strain SWE1 (second series), active compounds read low 1.01 | S. cerevisiae deletion strains, locus YJR043C, strain POL32, active compounds read low 1.02 | [3] 1.03 | S. cerevisiae deletion strains, locus YKL009W, strain mrt4, active compounds read low 1.01 | S. cerevisiae deletion strains, locus YKL068W, active compounds read low 0.996 | S. cerevisiae deletion strains, locus YKL085W, strain MDH1 (second series), active compounds read low 0.99 | S. cerevisiae deletion strains, locus YKL085W, strain MDH1, active compounds read low 0.99 | S. cerevisiae deletion strains, locus YKL190W, strain CNB1, active compounds read low 1 | S. cerevisiae deletion strains, locus YKR001C, strain vps1, active compounds read low 0.982 | S. cerevisiae deletion strains, locus YLR039C, strain RIC1, active compounds read low 1.02 | S. cerevisiae deletion strains, locus YLR058C, strain SHM2, active compounds read low 1.01 | S. cerevisiae deletion strains, locus YLR102C, strain apc9, active compounds read low 0.977 | S. cerevisiae deletion strains, locus YLR262C, strain YPT6, active compounds read low 1.02 | S. cerevisiae deletion strains, locus YLR268W, strain sec22, active compounds read low 0.994 | S. cerevisiae deletion strains, locus YLR330W, strain CHS5, active compounds read low 1.02 | S. cerevisiae deletion strains, locus YLR342W, strain FKS1 (second series), active compounds read low 0.995 | S. cerevisiae deletion strains, locus YLR371W, strain rom2, active compounds read low 0.981 | S. cerevisiae deletion strains, locus YLR418C, strain cdc73, active compounds read low 0.999 | S. cerevisiae deletion strains, locus YML016C, strain PPZ1, active compounds read low 1.02 | S. cerevisiae deletion strains, locus YML032C, strain rad52, active compounds read low 0.983 | S. cerevisiae deletion strains, locus YML124C, strain tub3, active compounds read low 0.989 | S. cerevisiae deletion strains, locus YMR078C, strain ctf18, active compounds read low 0.983 | S. cerevisiae deletion strains, locus YMR223W, strain ubp8, active compounds read low 0.974 | [4] 1.03 | S. cerevisiae deletion strains, locus YMR307W, strain GAS1, active compounds read low 1.01 | S. cerevisiae deletion strains, locus YNL067W, strain RPL9B, active compounds read low 1.02 | S. cerevisiae deletion strains, locus YNL128W, strain TEP1, active compounds read low 1.03 | [5] 1.02 | S. cerevisiae deletion strains, locus YNL233W, strain BNI4, active compounds read low 1.01 | S. cerevisiae deletion strains, locus YNL250W, strain rad50, active compounds read low 0.984 | S. cerevisiae deletion strains, locus YNL271C, strain bni1, active compounds read low 0.974 | S. cerevisiae deletion strains, locus YNL298W, strain CLA4, active compounds read low 0.977 | S. cerevisiae deletion strains, locus YNL307C, strain MCK1, active compounds read low 0.979 | S. cerevisiae deletion strains, locus YNL322C, strain KRE1, active compounds read low 1.01 | S. cerevisiae deletion strains, locus YNR052C, strain pop2, active compounds read low 0.971 | S. cerevisiae deletion strains, locus YOL006C, strain TOP1, active compounds read low 1.05 | S. cerevisiae deletion strains, locus YOL012C, strain htz1 0.903 | S. cerevisiae deletion strains, locus YOL147C, strain pex11, active compounds read low 0.991 | S. cerevisiae deletion strains, locus YOR061W, strain CKA2, active compounds read low 1.01 | S. cerevisiae deletion strains, locus YOR069W, strain VPS5, active compounds read low 1.01 | S. cerevisiae deletion strains, locus YOR136W, strain idh2, active compounds read low 0.998 | S. cerevisiae deletion strains, locus YOR144C, strain elg1, active compounds read low 0.999 | S. cerevisiae deletion strains, locus YOR184W, strain ser1, active compounds read low 0.975 | S. cerevisiae deletion strains, locus YOR316C, strain cot1, active compounds read low 0.99 | S. cerevisiae deletion strains, locus YPL055C, strain LGE1, active compounds read low 1.03 | [6] 1.01 | S. cerevisiae deletion strains, locus YPR119W, strain clb2, active compounds read low 0.985 | S. cerevisiae deletion strains, locus YPR141C, strain kar3, active compounds read low 0.987 | S. cerevisiae deletion strains, locus YPR163C, strain tif3, active compounds read low 0.986 | S. cerevisiae deletion strains, locus YPR167C, strain met16, active compounds read low 0.985 | S. cerevisiae deletion strains, strain wtn01, active compounds read low 0.987 | S. cerevisiae strains, strain wild type, active compounds read low 1.02
